Reference: PubChem BioAssay AID1159580 (chemical genetic matrix, 2015)
Several values for one entry are separate records, joined by “and”; a condition that tells them apart may be missing. Identical values can stand only once. The whole screen tested about 5,500 compounds, of which about 2,000 (36%) were called active. Not shown: some 18% with an inconclusive outcome. No stated cut-off is given here; in the data, active means normalized growth mostly below about 0.91 (no sharp cut-off); inconclusive means no clear call, values can overlap the other calls; inactive means mostly above about 0.92. The list shows a part of the results.

Assay: chemical genetic growth profiling, strain panel (AID 1159580);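 further: tested at 20 µM; growth read once vehicle control cultures reached saturation at 30 °C; 1 = growth at the plate median or of vehicle wells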
Settings: growth OD
[1] = S. cerevisiae deletion strains, locus YBR229C, strain ROT2, stronger effect = lower value
[2] = S. cerevisiae deletion strains, locus YDL101C, strain DUN1, stronger effect = lower value
[3] = S. cerevisiae deletion strains, locus YDR150W, strain NUM1, stronger effect = lower value
[4] = S. cerevisiae deletion strains, locus YEL061C, strain CIN8, stronger effect = lower value
[5] = S. cerevisiae deletion strains, locus YGR078C, strain PAC10, stronger effect = lower value
[6] = S. cerevisiae deletion strains, locus YHR030C, strain SLT2, stronger effect = lower value
[7] = S. cerevisiae deletion strains, locus YJR043C, strain POL32, stronger effect = lower value
[8] = S. cerevisiae deletion strains, locus YJR075W, strain HOC1, stronger effect = lower value
[9] = S. cerevisiae deletion strains, locus YLR039C, strain RIC1, stronger effect = lower value
[10] = S. cerevisiae deletion strains, locus YLR262C, strain YPT6, stronger effect = lower value
[11] = S. cerevisiae deletion strains, locus YMR307W, strain GAS1, stronger effect = lower value
[12] = S. cerevisiae deletion strains, locus YNL153C, strain GIM3, stronger effect = lower value
[13] = S. cerevisiae deletion strains, locus YPL055C, strain LGE1, stronger effect = lower value
[14] = S. cerevisiae deletion strains, locus YPL241C, strain CIN2, stronger effect = lower value
[15] = S. cerevisiae strains, strain wild type, stronger effect = lower value
[16] = S. cerevisiae deletion strains, locus YAL013W, strain DEP1, stronger effect = lower value
[17] = S. cerevisiae deletion strains, locus YDL134C, strain PPH21, stronger effect = lower value
[18] = S. cerevisiae deletion strains, locus YHR087W, strain rtc3, stronger effect = lower value
[19] = S. cerevisiae deletion strains, locus YJL187C, strain SWE1, stronger effect = lower value
[20] = S. cerevisiae deletion strains, locus YLR058C, strain SHM2 (second series), stronger effect = lower value
[21] = S. cerevisiae deletion strains, locus YLR085C, strain ARP6, stronger effect = lower value
[22] = S. cerevisiae deletion strains, locus YML094W, strain GIM5, stronger effect = lower value
[23] = S. cerevisiae deletion strains, locus YMR219W, strain ESC1, stronger effect = lower value
[24] = S. cerevisiae deletion strains, locus YMR263W, strain SAP30, stronger effect = lower value
[25] = S. cerevisiae deletion strains, locus YNL298W, strain CLA4 (second series), stronger effect = lower value
[26] = S. cerevisiae deletion strains, locus YNL322C, strain KRE1, stronger effect = lower value
[27] = S. cerevisiae deletion strains, locus YNR030W, strain Alg12, stronger effect = lower value
[28] = S. cerevisiae deletion strains, locus YPR135W, strain CTF4, stronger effect = lower value
[29] = S. cerevisiae deletion strains, locus YCL061C, strain MRC1, stronger effect = lower value

Measured: normalized growth

O=c1ccn([C@@H]2O[C@H](COP(=O)(O)OP(=O)(O)OP(=O)(O)O)[C@@H](O)[C@H]2O)c(=O)[nH]1
inactive: S. cerevisiae deletion strains, locus YBR021W, strain FUR4, stronger effect = lower value 1.06 | [1] 1.02 | S. cerevisiae deletion strains, locus YCL029C, strain bik1, stronger effect = lower value 0.999 | S. cerevisiae deletion strains, locus YDL035C, strain GPR1, stronger effect = lower value 1.02 | S. cerevisiae deletion strains, locus YDL074C, strain BRE1, stronger effect = lower value 1.04 | [2] 1.02 | S. cerevisiae deletion strains, locus YDL185W, strain tfp1, stronger effect = lower value 0.974 | S. cerevisiae deletion strains, locus YDL192W, strain arf1, stronger effect = lower value 0.991 | S. cerevisiae deletion strains, locus YDR101C, strain arx1, stronger effect = lower value 1.03 | [3] 1.02 | S. cerevisiae deletion strains, locus YDR162C, strain NBP2, stronger effect = lower value 1.01 | S. cerevisiae deletion strains, locus YDR318W, strain mcm21, stronger effect = lower value 1 | S. cerevisiae deletion strains, locus YDR388W, stronger effect = lower value 0.988 | S. cerevisiae deletion strains, locus YDR502C, strain sam2, stronger effect = lower value 0.993 | [4] 1.01 | S. cerevisiae deletion strains, locus YER110C, stronger effect = lower value 0.954 | S. cerevisiae deletion strains, locus YER155C, strain BEM2, stronger effect = lower value 1.02 | S. cerevisiae deletion strains, locus YER167W, strain BCK2, stronger effect = lower value 1.02 | S. cerevisiae deletion strains, locus YGL078C, strain dbp3, stronger effect = lower value 0.984 | S. cerevisiae deletion strains, locus YGL086W, strain mad1, stronger effect = lower value 0.996 | S. cerevisiae deletion strains, locus YGL248W, strain PDE1, stronger effect = lower value 1.02 | [5] 1.02 | S. cerevisiae deletion strains, locus YGR135W, strain pre9, stronger effect = lower value 0.946 | S. cerevisiae deletion strains, locus YGR252W, strain gcn5, stronger effect = lower value 0.975 | [6] 1.01 and 1.04 | S. cerevisiae deletion strains, locus YHR079C, strain IRE1 (second series), stronger effect = lower value 1 | S. cerevisiae deletion strains, locus YHR079C, strain IRE1, stronger effect = lower value 1.04 | S. cerevisiae deletion strains, locus YHR094C, strain hxt1, stronger effect = lower value 0.996 | S. cerevisiae deletion strains, locus YHR129C, strain ARP1, stronger effect = lower value 1.02 | S. cerevisiae deletion strains, locus YHR200W, strain rpn10, stronger effect = lower value 1 | S. cerevisiae deletion strains, locus YIL066C, strain RNR3, stronger effect = lower value 1.03 | S. cerevisiae deletion strains, locus YIL073C, strain SPO22, stronger effect = lower value 0.962 | S. cerevisiae deletion strains, locus YIL125W, strain kgd1, stronger effect = lower value 1.01 | S. cerevisiae deletion strains, locus YIR030C, strain dcg1, stronger effect = lower value 0.996 | S. cerevisiae deletion strains, locus YJL095W, strain BCK1, stronger effect = lower value 1.04 | S. cerevisiae deletion strains, locus YJL134W, strain LCB3, stronger effect = lower value 1.01 | S. cerevisiae deletion strains, locus YJL168C, strain set2, stronger effect = lower value 0.98 | S. cerevisiae deletion strains, locus YJL187C, strain SWE1 (second series), stronger effect = lower value 1.03 | [7] 1.04 | S. cerevisiae deletion strains, locus YJR066W, strain TOR1, stronger effect = lower value 1.01 | [8] 1 | S. cerevisiae deletion strains, locus YKL009W, strain mrt4, stronger effect = lower value 0.979 | S. cerevisiae deletion strains, locus YKL068W, stronger effect = lower value 1.02 | S. cerevisiae deletion strains, locus YKL085W, strain MDH1 (second series), stronger effect = lower value 1.01 | S. cerevisiae deletion strains, locus YKL085W, strain MDH1, stronger effect = lower value 1.01 | S. cerevisiae deletion strains, locus YKR001C, strain vps1, stronger effect = lower value 0.99 | [9] 1.04 | S. cerevisiae deletion strains, locus YLR058C, strain SHM2, stronger effect = lower value 1.01 | S. cerevisiae deletion strains, locus YLR102C, strain apc9, stronger effect = lower value 1 | S. cerevisiae deletion strains, locus YLR113W, strain HOG1, stronger effect = lower value 1.05 | [10] 1.03 | S. cerevisiae deletion strains, locus YLR268W, strain sec22, stronger effect = lower value 0.988 | S. cerevisiae deletion strains, locus YLR330W, strain CHS5, stronger effect = lower value 1.01 | S. cerevisiae deletion strains, locus YLR342W, strain FKS1 (second series), stronger effect = lower value 1.03 | S. cerevisiae deletion strains, locus YLR371W, strain rom2, stronger effect = lower value 0.998 | S. cerevisiae deletion strains, locus YLR418C, strain cdc73, stronger effect = lower value 0.976 | S. cerevisiae deletion strains, locus YML016C, strain PPZ1, stronger effect = lower value 1.01 | S. cerevisiae deletion strains, locus YML032C, strain rad52, stronger effect = lower value 0.972 | S. cerevisiae deletion strains, locus YML124C, strain tub3, stronger effect = lower value 0.995 | S. cerevisiae deletion strains, locus YMR078C, strain ctf18, stronger effect = lower value 1 | S. cerevisiae deletion strains, locus YMR223W, strain ubp8, stronger effect = lower value 0.977 | [11] 0.976 | S. cerevisiae deletion strains, locus YNL067W, strain RPL9B, stronger effect = lower value 1.04 | [12] 1.04 | S. cerevisiae deletion strains, locus YNL183C, strain NPR1, stronger effect = lower value 1.04 | S. cerevisiae deletion strains, locus YNL233W, strain BNI4, stronger effect = lower value 1.04 | S. cerevisiae deletion strains, locus YNL250W, strain rad50, stronger effect = lower value 0.989 | S. cerevisiae deletion strains, locus YNL271C, strain bni1, stronger effect = lower value 0.998 | S. cerevisiae deletion strains, locus YNL298W, strain CLA4, stronger effect = lower value 0.98 | S. cerevisiae deletion strains, locus YNL307C, strain MCK1, stronger effect = lower value 0.994 | S. cerevisiae deletion strains, locus YNR052C, strain pop2, stronger effect = lower value 0.995 | S. cerevisiae deletion strains, locus YOL012C, strain htz1 0.439 | S. cerevisiae deletion strains, locus YOL147C, strain pex11, stronger effect = lower value 0.99 | S. cerevisiae deletion strains, locus YOR061W, strain CKA2, stronger effect = lower value 1.01 | S. cerevisiae deletion strains, locus YOR069W, strain VPS5, stronger effect = lower value 1.01 | S. cerevisiae deletion strains, locus YOR136W, strain idh2, stronger effect = lower value 0.997 | S. cerevisiae deletion strains, locus YOR144C, strain elg1, stronger effect = lower value 0.992 | S. cerevisiae deletion strains, locus YOR184W, strain ser1, stronger effect = lower value 0.965 | S. cerevisiae deletion strains, locus YOR231W, strain MKK1, stronger effect = lower value 1.07 | S. cerevisiae deletion strains, locus YOR316C, strain cot1, stronger effect = lower value 1 | [13] 1.04 | [14] 0.998 | S. cerevisiae deletion strains, locus YPL256C, strain CLN2, stronger effect = lower value 1.03 | S. cerevisiae deletion strains, locus YPR119W, strain clb2, stronger effect = lower value 1 | S. cerevisiae deletion strains, locus YPR141C, strain kar3, stronger effect = lower value 1.01 | S. cerevisiae deletion strains, locus YPR163C, strain tif3, stronger effect = lower value 1.02 | S. cerevisiae deletion strains, locus YPR167C, strain met16, stronger effect = lower value 1 | S. cerevisiae deletion strains, strain wtn01, stronger effect = lower value 0.977 | [15] 1.01

Cc1onc(-c2ccccc2Cl)c1C(=O)Nc1ccc2c(c1)OCO2
inactive: [16] 0.993 | [1] 1.02 | [2] 1 | [17] 0.985 | [3] 0.935 | [4] 1.01 | [5] 1 | S. cerevisiae deletion strains, locus YGR229C, strain SMI1, stronger effect = lower value 0.997 | [6] 1.08 | [18] 1.01 | [19] 1.01 | [7] 1.03 | [8] 1.01 | [9] 0.971 | [20] 1.02 | [21] 0.997 | [10] 0.99 | [22] 1.02 | [23] 1 | [24] 0.919 | [11] 1.01 | [12] 1 | [25] 1.04 | [26] 0.995 | [27] 1.03 | [13] 0.888 | [14] 1.01 | [28] 1.14

CSc1nc2ccc(NC(=O)c3c(-c4ccccc4)noc3C)cc2s1
inactive: [16] 0.971 | [1] 1.01 | [29] 0.99 | [2] 1.01 | [17] 1 | [3] 0.896 | [4] 1 | [5] 0.984 | [6] 0.897 | [18] 1 | [19] 1 | [7] 0.999 | [8] 1 | [9] 0.888 | [20] 0.996 | [21] 0.85 | [22] 0.974 | [23] 1 | [24] 0.945 | [11] 0.961 | S. cerevisiae deletion strains, locus YNL128W, strain TEP1, stronger effect = lower value 1 | [12] 1.01 | [25] 1 | [26] 0.998 | [27] 1 | [13] 0.926 | [14] 1 | [28] 0.921 | [15] 1.01
active: [10] 0.787

Cc1onc(-c2ccccc2Cl)c1C(=O)Nc1ccc(S(=O)(=O)Nc2nccs2)cc1
inactive: [16] 1.01 | [1] 1.01 | [29] 0.985 | [2] 0.977 | [17] 0.976 | [3] 0.972 | [4] 1.01 | [5] 1.01 | [6] 0.982 | [18] 0.968 | [19] 1 | [7] 0.966 | [8] 1 | S. cerevisiae deletion strains, locus YKL190W, strain CNB1, stronger effect = lower value 0.989 | [9] 0.975 | [20] 0.982 | [21] 1.05 | [10] 0.97 | [22] 1.03 | [23] 0.999 | [24] 1 | [12] 0.98 | [25] 0.949 | [26] 0.995 | [27] 0.996 | S. cerevisiae deletion strains, locus YOL006C, strain TOP1, stronger effect = lower value 0.926 | [13] 1.05 | [14] 1.01 | [28] 0.932 | [15] 0.968
